This is an account of results in PubChem BioAssay (NCATS).

The structures appear in SMILES notation. Records with an inconclusive call do not appear. A number with no mark means an inactive call. Activity calls are given as the source filed them. Calls come from the whole dose curve; as a rule, active = well fitted inhibition curve with a large enough effect; inconclusive = small, poorly fitted or top-dose-only effect; inactive = no such curve, though single readings can be large or run the other way.
Potency is the fitted concentration of half-maximal effect.

This experiment can be described thus: BET inhibitor-based combinations targeting novel dependencies in MECOM-rearranged (r) AML: UCSD-AML1 cell line (AID 2202235).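 For viability (% of control): plate controls were DMSO vehicle wells for no effect and blank wells for full effect.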 Note: nearly all actives have a fitted effect of over 40% in size. Conditions: UCSD-AML1 AML cells viability, CellTiter-Glo, 48 h; series mostly up to 46 µM; viability (% of control): at the top concentration. In outline:
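Cells were plated at 500 per well and exposed to each drug across an 11-point dose range for 48 hr at standard incubator conditions. Viability was read by CellTiter-Glo luminescence, and activity was expressed as AUC and per-cell-line Z-transformed AUC.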
(In general: ATP-based viability assays read luminescence as a measure of living cells.)
As for `Cc1ccccc1C(=O)c1ccc(Nc2ccc(Br)cc2N)cc1Cl`, the “viability (% of control)” value is 110%.

`Nc1nc(OCc2cc(Br)cs2)c2[nH]cnc2n1`: the “viability (% of control)” value is 105%.

On to `CC[C@H](NC(=O)[C@H](CS(=O)(=O)CC1CC1)N[C@@H](c1ccc(F)cc1)C(F)(F)F)C(=O)C(=O)NC1CC1`, for which the “viability (% of control)” value is 110%.

Consider `Cc1cc(C(=O)Nc2cc(Oc3ccc4nc(NC(=O)C5CC5)cn4n3)ccc2C)n(C)n1`, for which the Potency is 9.34 µM (active).

Regarding `COc1cc2nccc(Oc3ccc(NC(=O)Nc4cc(C)on4)c(Cl)c3)c2cc1OC`, the Potency is 16.6 µM (active).

As for `Cc1cc(SCc2sc(-c3ccc(C(F)(F)F)cc3)nc2C)ccc1OCC(=O)O`, the “viability (% of control)” value was 121%.

Consider `O=C(NC1CCOCC1)c1ccc(-c2cc(-c3cn[nH]c3-c3ccccn3)ccn2)cc1`, for which the “viability (% of control)” value was 111%.

Regarding `Cc1csc(-c2nnc(Nc3ccc(Oc4ncccc4-c4ccnc(N)n4)cc3)c3ccccc23)c1`, the Potency was 0.296 µM (active).

As for `CC(C)(C)Cn1c(N)nc2ccc(-c3[nH]c(C(C)(C)C)nc3-c3ccc(F)cc3)nc21`, the “viability (% of control)” value is 106%.

As to `COc1ccc(-c2c(-c3ccc(O)cc3O)n[nH]c2C)cc1`, the “viability (% of control)” value is 48.2%.

As for `C[C@@H]1CCN(C(=O)N2CCCC2)C[C@@H]1N(C)c1ncnc2[nH]ccc12`, the Potency was 0.934 µM (active).

On to `Cc1cc2c(cc1C1(c3ccc(C(=O)O)cn3)CC1)C(C)(C)CCC2(C)C`, for which the “viability (% of control)” value is 102%.

For the molecule `Cn1c2cc(S(C)=O)sc2c2cnn(Cc3cccc(N)c3)c(=O)c21` (configuration not stated), the “viability (% of control)” value is 111%.

Regarding `Cc1cccc(Nc2nc(-c3ccncc3)cs2)c1`, the “viability (% of control)” value was 111%.

Regarding `CCN(CCCOc1ccc2c(Nc3cc(CC(=O)Nc4cccc(F)c4)[nH]n3)ncnc2c1)CCOP(=O)(O)O`, the “viability (% of control)” value is 107%.

As to `O=C(NC[C@H](O)CN1CCc2ccccc2C1)c1ccnc(NC2CCC2)c1`, the “viability (% of control)” value is 111%.

Consider `COc1cc(F)c(F)c(Nc2ccc(I)cc2F)c1NS(=O)(=O)C1(C[C@H](O)CO)CC1`, for which the Potency is 0.662 µM (active).

Take `CC(C)(C)c1cc(NC(=O)Nc2ccc(-c3cn4c(n3)sc3cc(OCCN5CCOCC5)ccc34)cc2)no1`: the “viability (% of control)” value is 158%.

For the molecule `CN(NC(=O)CC(=O)NN(C)C(=S)c1ccccc1)C(=S)c1ccccc1`, the Potency was 0.059 µM (active).

Take `CNC(=O)c1ccc(C)c(-n2c(C)cc(OCc3ccc(F)cc3F)c(Br)c2=O)c1`: the “viability (% of control)” value is 108%.

Take `CCCCCN(CCC12CC3CC(CC(C3)C1)C2)C(=O)NCCCc1ccncc1`: the Potency is 14.8 µM (active).

With `CC(C)(O)CC(=O)NCCn1ccc2ncnc(Nc3ccc(Oc4cccc(C(F)(F)F)c4)c(Cl)c3)c21`, the Potency is 14.8 µM (active).

For `O=C(O)c1ccc(O)c2ncc(N3CCOCC3)cc12`, the “viability (% of control)” value is 113%.

Regarding `CC[C@@](C)(Nc1ccnc(-c2c[nH]c3ncccc23)n1)C(=O)NCC(F)(F)F`, the Potency is 6.61 µM (active).

Regarding `CNC(=O)c1cccc2cc(Oc3ccnc4cc(OCC5(N)CC5)c(OC)cc34)ccc12`, the Potency is 18.6 µM (active).

Take `Cc1cc(F)c(C(=O)Nc2cccc(-c3nncn3C(C)C)n2)cc1-n1cnc(C2CC2)c1`: the Potency was 16.6 µM (active).

Consider `C[C@@H](c1ccc2nccn2c1)n1nnc2ncc(-c3cnn(C)c3)nc21`, for which the “viability (% of control)” value was 117%.
